We go through 108 sequences from PubChem BioAssay AID1508600 (Functional Genomics Laboratory (NCATS/FGL), 2020).

Out of some 53,000 sequences screened, about 3,700 (7%) were called active.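 The calls were made as follows: active = gene knockdowns whose robust z-score for IL-1 alpha signal is at least 2 or at most -2, so actives lie on both sides; inactive = the rest.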 Only a selection was taken, and actives are over-represented in it overall.

This assay in a line: Components of the Cytosolic LPS Sensing Pathway: Gene Identification via Genome-wide siRNA Screen.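 Also: robust z of the log signal after scaling to non-targeting control siRNA wells of the plate.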 To be noted: RAW264.7 macrophages, IL-1a HTRF, actives lie on both sides, screened at 100 nM (by protocol), cells primed 5 h with Pam3CSK4 first. The method in brief: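 Read-out: IL-1a HTRF on supernatant, divided by plate negative-control median ×100, log-transformed and converted to robust z-score. Cells were RAW264.7 given 100 nM siRNA, Pam3CSK4-primed 5 hours, then LipidA-transfected 24 hour.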
With UGAGUUGUUUCCAGCUAAATT against Uts2b, the z-score is -0.506 (inactive).

On to GGUGUGAGAUCGAAUCAGATT against Arhgef18, for which the z-score is 0.503 (inactive).

For GGUAUCUUGAGAAGCCAAUTT against Stat3, the z-score is -0.536 (inactive).

For CCACCUUCCUAUGUUUGUATT against Ebf2, the z-score was 3.73 (active).

On to CCUGGCCAUGUCGAAAGAUTT against Pla2g6, for which the z-score was 0.716 (inactive).

Turning to GGAGUCUUGUAAUGAGCUUTT against Zfp54, the z-score is 0.898 (inactive).

For GGACUGAACCCAAAUGCCUTT against Chtf8, the z-score is -1.45 (inactive).

As to “GCCCAGCAUGGAUAGAUUATT against Mis18bp1”, the z-score is 0.466 (inactive).

For the sequence CCAGAAACCAAUCUUUCUUTT against Serpinb1a, the z-score was -0.0285 (inactive).

With UUACUGGUUGCUGUUGUGGTT against Alyref, the z-score was 1.35 (inactive).

Regarding GCUGAUGUUAAAUUCGCAGTT against Serpinb3b, the z-score was 1.33 (inactive).

As to GGAGAUCUUGAGAUUGUAUTT against Ticrr, the z-score is 0.424 (inactive).

Take GGUGAAGAUUGAGAAGGAGTT against Aifm3: the z-score was -2.05 (active).

For the sequence CCGCAUGAACUUCCUACAGTT against Ugt1a1, the z-score is 1.2 (inactive).

For CGGAAUAUAGAAUGAAACCTT against Cd200r3, the z-score is 0.731 (inactive).

For GUUUUGUUUCAGAGCAGAATT against Olfr900, the z-score was -0.134 (inactive).

Consider CCCAGGUGUAUUUUACAUATT against D10Wsu102e, for which the z-score is -0.00657 (inactive).

As for GCCAUCGAUACCACAACACTT against Slfn8, the z-score was -1.61 (inactive).

GCCUCUCCUGUGAAUGACATT against Erlec1: the z-score was -0.699 (inactive).

In the case of GCGACAACUGUGAUAUACCTT against Liph, the z-score was -0.485 (inactive).

GCAACCUGUCCCUUCUUGATT against Olfr225: the z-score is 1.53 (inactive).

Consider CGACACCUAAGUUCAGCACTT against Mief2, for which the z-score is -1.91 (inactive).

As to GGAUACCCUGCUUCCAAAATT against Hpd, the z-score was 2.23 (active).

As for GGCCAUUGCCUCUUCUACUTT against Plekha4, the z-score is -0.225 (inactive).

In the case of GGAAUGGAAUACAAAGUCATT against Isg20l2, the z-score is -0.305 (inactive).

With CCUCAACACUCAGCUCAAUTT against Ifna14, the z-score was -2.67 (active).

CGGAUUUCAUGGCUCAAGATT against Gfm2: the z-score is -0.123 (inactive).

GGCCAGUGGGAAGUGAAGATT against Sec13: the z-score is 0.124 (inactive).

As for GGUACACAACCAUCCUUGATT against Olfr600, the z-score is -2.33 (active).

Turning to GGAGUUUGUCUUCUCUUUCTT against Foxf1, the z-score is 0.0377 (inactive).

On to CCAGCCUCUUCUAAUACACTT against Preb, for which the z-score is -0.413 (inactive).

With GGGUGAAAAGCAUUUCUGUTT against Actrt3, the z-score is 0.583 (inactive).

Consider CGGAAUCAUUCGGAAUGAGTT against Capza3, for which the z-score is -1.01 (inactive).

Consider GGACAAAUCAGUUCUGCGUTT against Car13, for which the z-score is 0.105 (inactive).

On to GGGCUGUGGAAACAAUUUATT against Zpld1, for which the z-score is 2.32 (active).

Turning to GCAUGAAUCGUGCGAAGAUTT against Zfp871, the z-score is 0.903 (inactive).

CGCGGUGUUCGACAUCUUGTT against Noc4l: the z-score is 2.12 (active).

Regarding GGUUCUUGGGCACCAUUAUTT against Olfr786, the z-score is 0.742 (inactive).

Consider GCUUUUCAUAUCUCUUGCATT against Olfr1385, for which the z-score was 0.408 (inactive).

With GCGAUGCUCCUAAUUCUUATT against Dusp21, the z-score is -1.18 (inactive).

Regarding GCAGCUCUGCGGAAGCUUUTT against Olfr1350, the z-score is -0.505 (inactive).

Take GGUUCAGUUUGCCAAAGACTT against Elfn1: the z-score was 1.45 (inactive).

For GCUGUGACUCUACUGGAGGTT against Zfp397, the z-score is 0.746 (inactive).

Take CCGUCGUACACAAUCUUACTT against Fgfr4: the z-score is -0.512 (inactive).

Regarding GGCAGAGUGCUGACUUCAUTT against Coq8a, the z-score was 3.86 (active).

Consider “CCUGAAAGAAAAGAAGGACTT against Ptms”, for which the z-score is 0.107 (inactive).

For GCAGCAGUGCUUACUUAACTT against Ccdc25, the z-score is 0.212 (inactive).

Regarding GCCAGGUUUUCUCCAUAGATT against Tmem44, the z-score is -0.841 (inactive).

Consider GCACAGCUAAACUUAACUATT against Taz, for which the z-score was 0.711 (inactive).

Take GAGGGCCAUCUCUGACAUGTT against Avp: the z-score was 0.369 (inactive).

In the case of CCCUCAAUGGCCUCAAACUTT against Elavl3, the z-score was -1.29 (inactive).

On to GGAGAGACUCAGGAGUUUUTT against Rnd2, for which the z-score is 2.74 (active).

Regarding GGACCAUUAAACUAAAUGGTT against Tpte, the z-score is -0.592 (inactive).

Take GCUCGCACAGAAGUUACAATT against Lrrc42: the z-score was -0.486 (inactive).

Regarding GGAGGAGAAUGCCACAACUTT against Cd320, the z-score is -0.227 (inactive).

For “UGUCAGUGCAGAAUAGCACTT against Olfr658”, the z-score was -1.17 (inactive).

As for GCUUGUCUCACACAGCUCUTT against Olfr401, the z-score was -3.11 (active).

With GGUGGUAGCUUUGUACUUUTT against Nxnl2, the z-score was 0.829 (inactive).

For GGCUAUACCUUUGACUAUGTT against Csnk1g1, the z-score was 0.0256 (inactive).

On to GGCACAGUUCUGGAAGAUGTT against Qtrt1, for which the z-score is -1.02 (inactive).

As for GGCUGCUCGAAUCAGUCAUTT against Slc27a3, the z-score was 0.237 (inactive).

As for GGAAGCCACGGUCAUGUGUTT against Trim9, the z-score is 0.746 (inactive).

Take GCCUCUACUGGUUAUUUAATT against Slc22a15: the z-score was 2.09 (active).

On to GGAAAUCUCAGGUGAGGUCTT against Clcc1, for which the z-score was -0.127 (inactive).

In the case of GGAUGUCUCCAUGAAGGAATT against Ccnb2, the z-score was -1.12 (inactive).

Regarding CCUUAUAAGAAAGAUAGACTT against Nhlrc2, the z-score is -0.591 (inactive).

Consider CCAAAUGAAAUUAGUCCUCTT against Eif5, for which the z-score was -0.347 (inactive).

With GGAGACCCACUACAUGACUTT against H2-M2, the z-score is -0.982 (inactive).

With GGGAUUCAGACAUGUGCUGTT against 4930503E14Rik, the z-score was -0.658 (inactive).

In the case of GGGUUAUGGACACUACCCATT against Tnk1, the z-score is -1.84 (inactive).

For the sequence GGAGGUAAAAGAUGAGAAATT against Plekho1, the z-score is 1.57 (inactive).

Consider GGAAGAUGUCUCCUAUGAGTT against Hebp1, for which the z-score is -2.42 (active).

For the sequence GGUAGAGCGCAAGAAGGCATT against Nol12, the z-score is 1.23 (inactive).

On to GGAGGUUAAGAUUCCAGAGTT against Prune1, for which the z-score was 1.52 (inactive).

On to GGAGAUUGGACCACUAUGATT against Sec24d, for which the z-score was -1.31 (inactive).

GGAAGUAUUUGAUCAUGGATT against Smarca5: the z-score was -0.465 (inactive).

Turning to GGACACAGAUUAAUCAAGATT against Iftap, the z-score is 0.144 (inactive).

For GGAAGAAUAAAGUGCUUUGTT against Chga, the z-score was 2.27 (active).

With GGUGACAUGGAUGUAGCAATT against Fcsk, the z-score is 1.18 (inactive).

On to GGAAGGAGAACAUUCCUUUTT against Ces1d, for which the z-score was -0.198 (inactive).

Turning to GCGAUGGUAUGUUGAAGGATT against 4930432E11Rik, the z-score was 0.639 (inactive).

With GCAAGUCCUAGUGUCCUGATT against N6amt1, the z-score is -0.213 (inactive).

With GCAAAUAUUGGCCACUCUCTT against Prpf19, the z-score was -0.523 (inactive).

Consider GGAAACCUUUUACCUUUAATT against Padi1, for which the z-score was -0.874 (inactive).

GGCAUCACACAGGAGAAAATT against Ppp1r16b: the z-score was -0.391 (inactive).

Turning to CGGGCUGAUUCAACUGGUGTT against Kif1b, the z-score was 3.64 (active).

Consider GUGGACUUUUAGCAAUCAGTT against Olfr98, for which the z-score is -1.55 (inactive).

On to GGAAAGAGGGAAACUAAUUTT against Abhd17a, for which the z-score was -0.694 (inactive).

As to GGGAUGCUCUGAACAUUGATT against Anxa2, the z-score was 3.22 (active).

Regarding GGUCAUUAGUUAUUCCUACTT against Olfr600, the z-score is -1.33 (inactive).

On to GCCAAGAAACAAUACUCAUTT against Olfr1352, for which the z-score was 0.694 (inactive).

Take GGAGCAGAAUGAGAAGACUTT against Marchf8: the z-score is 2.16 (active).

Turning to GGUCCCAGUCUAUGAAAACTT against Pym1, the z-score was 1.81 (inactive).

Consider GGACAAAAAAAUAGAAGGATT against Rrbp1, for which the z-score was 0.344 (inactive).

Regarding GGAAGUCUAGGUAAAAAAGTT against Samsn1, the z-score was -0.994 (inactive).

On to GGCUUUACGAGGAAAAAGGTT against Pex1, for which the z-score is 2.09 (active).

On to GGGCACUCAAGUGUAUGUCTT against Hpx, for which the z-score was 0.224 (inactive).

Regarding GGAUGAGAAUGGCACCAGUTT against Prima1, the z-score was -1.4 (inactive).

In the case of GGACUUUGAUCAGCUGUCUTT against Tmem17, the z-score was -2.12 (active).

For GCAUUUGAAUCGACUACAGTT against Vti1b, the z-score was 0.691 (inactive).

With GGUGGAUUAAGUCUCAAAATT against Pcdhb22, the z-score was 0.592 (inactive).

Consider GGCACUUCAAGGAGUUUUUTT against Lig4, for which the z-score was 3.25 (active).

For GGUCCACUUGCCAUCUAUUTT against Zfp54, the z-score was -1.09 (inactive).

As for GGGAAUAUUUUCAAGUUGCTT against Tmem14a, the z-score was 0.795 (inactive).

On to GGGCUUGUUUGACUUUCAUTT against Btd, for which the z-score is 0.175 (inactive).

In the case of GGCAAUAAUCUUAGAGGUUTT against 9530068E07Rik, the z-score is 0.499 (inactive).

For the sequence GGAGAGACCACCCUUUCAGTT against Fahd2a, the z-score is -0.432 (inactive).

Turning to GGGCUGAUGCUUAAACAAATT against Vmn1r72, the z-score is -2.19 (active).
